Source: PubChem BioAssay (Tox21)
Where “and” joins values, the source holds several entries; their conditions need not be identical. Equal entries are not always repeated. Inconclusive results are not listed. Where a call stands in place of a potency, no number is given. Some structures have more than one record in an assay (separate samples or runs), and their calls can disagree. Calls of active or inactive are those of the source. Unless noted, calls follow the shape of the dose curve; as a rule, active = well fitted curve in the direction sought with a large enough effect in the repeat runs; inconclusive = weak or mixed curves; inactive = no such curve, though single readings can be large; an effect the other way counts as inactive or inconclusive.

Experiments:
[1] = target: Thyrotropin receptor (Homo sapiens) (UniProt P16473); assay: qHTS assay to identify small molecule antagonists of the thyroid stimulating hormone receptor (TSHR) signaling pathway (AID 1259385; calls by dose curve; also: nearly all actives have a fitted effect of over 20% in size)
Thyrotropin receptor (Homo sapiens), sequence (P16473 whole entry, looked up): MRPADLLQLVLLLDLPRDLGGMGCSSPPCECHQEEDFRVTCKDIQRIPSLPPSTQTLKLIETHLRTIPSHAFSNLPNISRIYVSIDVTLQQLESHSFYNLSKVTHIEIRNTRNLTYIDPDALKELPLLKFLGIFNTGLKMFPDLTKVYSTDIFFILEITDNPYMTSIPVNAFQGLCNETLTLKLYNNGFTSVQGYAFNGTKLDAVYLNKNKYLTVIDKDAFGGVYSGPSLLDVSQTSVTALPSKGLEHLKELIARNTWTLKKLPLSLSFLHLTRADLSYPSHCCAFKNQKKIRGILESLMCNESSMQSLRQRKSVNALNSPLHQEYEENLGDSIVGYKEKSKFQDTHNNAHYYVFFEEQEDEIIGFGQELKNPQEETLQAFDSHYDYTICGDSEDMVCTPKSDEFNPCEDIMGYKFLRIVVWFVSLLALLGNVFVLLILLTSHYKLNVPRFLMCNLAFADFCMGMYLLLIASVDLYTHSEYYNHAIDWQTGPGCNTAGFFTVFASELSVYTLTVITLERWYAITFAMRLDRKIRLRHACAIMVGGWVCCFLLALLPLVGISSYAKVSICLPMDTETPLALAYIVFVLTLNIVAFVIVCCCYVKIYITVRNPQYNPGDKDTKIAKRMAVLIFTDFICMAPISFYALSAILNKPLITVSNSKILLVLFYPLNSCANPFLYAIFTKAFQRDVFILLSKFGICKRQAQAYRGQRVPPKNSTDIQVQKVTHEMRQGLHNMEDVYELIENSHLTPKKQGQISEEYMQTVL
Method in brief: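 TSHR-HEK293 cells were plated and held 18 h at 37C/5% CO2, then given compound plus Ro20-1724 and stimulated with TSH at 1.5 ng/mL final. After 30 min at room temperature, cAMP was detected with cAMP-d2/anti-cAMP-cryptate (1 h) by fluorescence.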

[2] = qHTS assay to identify small molecule agonists of the estrogen receptor alpha (ER-alpha) signaling pathway in the presence of an antagonist - cell viability counter screen (AID 1259386);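 also: cells exposed to compounds for 22 h at 37 °C before the viability read; nearly all actives have a fitted effect of over 30% in size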; also: potency is read from the fitted curve at half-maximal effect
Method in brief: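 ICI-182,780 at 10.0nM final accompanies the compound titration (15 concentrations, 22hr, 37C) on VM7Luc4E2 cells. The CellTiter-Fluor fluorescence readout runs in the same wells as the luciferase assay.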

[3] = target: Progesterone receptor (Homo sapiens) (UniProt P06401); assay: qHTS assay to identify small molecule agonists of the progesterone receptor (PR) signaling pathway (AID 1346784; calls by dose curve; also: nearly all actives have a fitted effect of over 30% in size)
Progesterone receptor (Homo sapiens), sequence (P06401 whole entry, looked up): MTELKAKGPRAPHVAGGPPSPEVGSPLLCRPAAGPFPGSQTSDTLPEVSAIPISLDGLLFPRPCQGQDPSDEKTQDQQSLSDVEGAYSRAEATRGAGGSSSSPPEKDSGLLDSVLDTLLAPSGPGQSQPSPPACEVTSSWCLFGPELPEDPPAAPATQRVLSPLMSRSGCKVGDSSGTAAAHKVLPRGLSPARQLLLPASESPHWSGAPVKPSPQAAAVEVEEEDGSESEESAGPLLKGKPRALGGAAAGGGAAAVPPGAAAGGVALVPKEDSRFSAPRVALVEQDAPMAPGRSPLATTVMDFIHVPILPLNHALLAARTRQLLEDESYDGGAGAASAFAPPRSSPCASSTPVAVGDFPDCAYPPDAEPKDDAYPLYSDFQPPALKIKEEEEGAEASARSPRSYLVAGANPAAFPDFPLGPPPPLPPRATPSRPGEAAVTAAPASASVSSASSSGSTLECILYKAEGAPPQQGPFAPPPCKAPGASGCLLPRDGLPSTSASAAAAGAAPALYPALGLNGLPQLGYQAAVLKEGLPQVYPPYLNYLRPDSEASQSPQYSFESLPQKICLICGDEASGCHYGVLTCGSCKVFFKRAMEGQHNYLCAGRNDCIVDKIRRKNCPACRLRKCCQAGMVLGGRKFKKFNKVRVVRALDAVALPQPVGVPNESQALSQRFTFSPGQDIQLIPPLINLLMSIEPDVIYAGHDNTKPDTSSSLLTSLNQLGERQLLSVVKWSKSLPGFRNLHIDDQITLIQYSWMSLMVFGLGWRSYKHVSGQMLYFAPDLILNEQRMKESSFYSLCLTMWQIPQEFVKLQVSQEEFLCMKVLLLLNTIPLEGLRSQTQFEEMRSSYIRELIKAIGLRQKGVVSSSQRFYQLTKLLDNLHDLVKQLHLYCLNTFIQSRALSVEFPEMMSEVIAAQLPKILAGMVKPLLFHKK
Method in brief: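 Cells (PR-UAS-bla HEK 293T, GripTite) were plated in assay medium containing 2% charcoal-stripped FBS and incubated 6 hr. Test compounds in DMSO were added for 16 hr at 37C. FRET substrate was then loaded for 2 hr at room temperature before fluorescence reading.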

[4] = target: Progesterone receptor (Homo sapiens) (UniProt P06401); assay: qHTS assay to identify small molecule antagonists of the progesterone receptor (PR) signaling pathway (AID 1346795; active = well fitted inhibition curve with a large enough effect in the signal ratio in the repeat runs, not every such curve was filed as active; the % refers to the signal ratio; also: potency is read from the fitted curve at half-maximal effect)
Method in brief: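 Antagonist mode: compounds tested against 1 nM (final) promegestone stimulation in HEK293T cells expressing PR-UAS-bla reporter, 16 hr at 37C, 5% CO2; beta-lactamase activity detected via B/G FRET substrate after 2 hr at room temperature.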

[5] = qHTS assay to identify small molecule antagonists of the progesterone receptor (PR) signaling pathway - cell viability counter screen (AID 1346798); also: series mostly up to about 92 µM; nearly all actives have a fitted effect of over 50% in size
Method in brief: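 Counter screen for cytotoxicity: viability of PR-UAS-bla HEK293T cells was measured with CellTiter-Glo luminescence following 16 hr compound exposure in the presence of R5020.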

[6] = qHTS assay to identify small molecule agonists of the progesterone receptor (PR) signaling pathway - cell viability counter screen (AID 1346799; calls by dose curve; also: nearly all actives have a fitted effect of over 45% in size)
Method in brief: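 Cells (PR-UAS-bla HEK293T) are plated at 3,000/well in 2% charcoal-stripped FBS medium, rested 6 hr, dosed and incubated 16 hr at 37C. CellTiter-Glo is then added and luminescence measured after 30 min at room temperature.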

[7] = qHTS assay to identify small molecule antagonists of the TGF-beta/Smad signaling pathway - cell viability counter screen (AID 1346824); also: nearly all actives have a fitted effect of over 50% in size
Method in brief: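 SBE-bla HEK 293T cells were plated overnight at 37 C, then given compounds in DMSO plus TGF-beta1 (added as 0.25 ng/mL solution) for 5 hr. After the bla read, CellTiter-Glo was added to the same wells and luminescence read after 30 min at room temperature.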

[8] = qHTS assay to identify small molecule agonists of the TGF-beta/Smad signaling pathway - cell viability counter screen (AID 1346829); also: top concentration of the series differs between compounds; nearly all actives have a fitted effect of over 45% in size
Method in brief: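 SBE-bla HEK 293T cells plated overnight, compound exposure 5 hr at 37 C. Viability read in the same wells by CellTiter-Glo luminescence after 30 min at room temperature, following the beta-lactamase read.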

[9] = target: Thyrotropin-releasing hormone receptor (Homo sapiens) (UniProt P34981); assay: qHTS assay to identify small molecule agonists of the thyrotropin-releasing hormone receptor (TRHR) signaling pathway (AID 1346891; calls by dose curve;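 also: HEK293 cells expressing TRHR with calcium dye readout; series mostly up to about 58 µM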)
Thyrotropin-releasing hormone receptor (Homo sapiens), sequence (P34981 whole entry, looked up): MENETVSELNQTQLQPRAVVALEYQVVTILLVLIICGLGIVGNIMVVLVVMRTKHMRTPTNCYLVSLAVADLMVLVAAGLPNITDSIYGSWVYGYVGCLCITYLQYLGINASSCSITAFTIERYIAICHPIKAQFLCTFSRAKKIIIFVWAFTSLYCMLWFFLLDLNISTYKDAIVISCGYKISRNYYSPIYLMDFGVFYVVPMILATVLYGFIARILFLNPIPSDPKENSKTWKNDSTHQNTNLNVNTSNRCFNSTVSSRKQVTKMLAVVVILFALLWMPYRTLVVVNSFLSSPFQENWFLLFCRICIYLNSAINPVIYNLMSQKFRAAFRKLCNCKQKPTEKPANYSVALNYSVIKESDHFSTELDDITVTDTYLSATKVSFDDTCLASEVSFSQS
Method in brief: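 Cells: TRHR-Hek293, seeded and incubated 18 h. Dye loading: 2 h at 37 °C. Compound added from DMSO stock by pin tool. Read-out: kinetic calcium fluorescence over 3 min.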

[10] = Caspase-3/7 induction in HepG2 cells by small molecules, qHTS assay (AID 1346978); also: nearly all actives have a fitted effect of over 15% in size
Method in brief: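 Wild-type HepG2 cells (2,000/well) were settled 5 h at 37 C, 5% CO2, then exposed to compounds in DMSO for 17 h. Caspase-3/7 activity was read by luminescence 30 min after adding Caspase-Glo 3/7 reagent at room temperature.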

[11] = Caspase-3/7 induction in CHO-K1 cells by small molecules, qHTS cell viability counter screen (AID 1346979); also: nearly all actives have a fitted effect of over 35% in size; also: potency is read from the fitted curve at half-maximal effect
Method in brief: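 Cytotoxicity counter screen run in parallel with the caspase-3/7 assay: CHO-K1 cells, 16hr compound treatment at 37C, then CellTiter-Fluor for 1hr before fluorescence reading.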

[12] = Caspase-3/7 induction in CHO-K1 cells by small molecules, qHTS assay (AID 1346980); also: nearly all actives have a fitted effect of over 15% in size
Method in brief: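 Wild-type cells were seeded at 1,500 per well and settled 5 hr at 37 C, 5% CO2, then exposed to DMSO-dissolved compounds for 17 hr. Caspase-Glo 3/7 reagent was added, and luminescence was read after 30min at room temperature.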

[13] = Caspase-3/7 induction in HepG2 cells by small molecules, qHTS cell viability counter screen (AID 1346981); also: nearly all actives have a fitted effect of over 30% in size; also: potency is read from the fitted curve at half-maximal effect
Method in brief: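 Multiplexed with the caspase-3/7 assay: HepG2 cells, 16 hr compound treatment, CellTiter-Fluor viability detection by fluorescence.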

[14] = target: Nuclear receptor subfamily 1 group I member 2 (Homo sapiens) (UniProt O75469); assay: Human pregnane X receptor (PXR) small molecule agonists, qHTS assay (AID 1346982); also: nearly all actives have a fitted effect of over 35% in size; also: potency is read from the fitted curve at half-maximal effect
Nuclear receptor subfamily 1 group I member 2 (Homo sapiens), sequence (O75469 whole entry, looked up): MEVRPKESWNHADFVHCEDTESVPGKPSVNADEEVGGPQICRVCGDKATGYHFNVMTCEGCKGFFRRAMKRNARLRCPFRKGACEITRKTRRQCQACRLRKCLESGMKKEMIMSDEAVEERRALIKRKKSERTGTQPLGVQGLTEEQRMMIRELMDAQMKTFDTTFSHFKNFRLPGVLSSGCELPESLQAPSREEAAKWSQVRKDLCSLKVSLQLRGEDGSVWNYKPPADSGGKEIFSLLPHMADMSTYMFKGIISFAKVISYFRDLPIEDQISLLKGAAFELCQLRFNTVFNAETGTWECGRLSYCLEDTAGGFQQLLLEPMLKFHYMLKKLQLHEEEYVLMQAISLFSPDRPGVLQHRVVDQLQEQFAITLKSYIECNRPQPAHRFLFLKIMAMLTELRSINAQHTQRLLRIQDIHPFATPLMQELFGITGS
Method in brief: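 We seeded PXR-Luc HepG2 cells in assay medium containing 5% charcoal-stripped FBS, added compounds 5 hr later, incubated 24 hr, and read luminescence with ONE-Glo reagent.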

[15] = target: Thyrotropin-releasing hormone receptor (Homo sapiens) (UniProt P34981); assay: qHTS assay to identify small molecule antagonists of the thyrotropin-releasing hormone receptor (TRHR) signaling pathway (AID 1346877; active = well fitted inhibition curve with a large enough effect in the repeat runs, not every such curve was filed as active; also: series mostly up to about 51 µM)
Method in brief: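 Screening used HEK293 cells engineered with TRHR, with a brief 5 min room-temperature compound exposure preceding addition of TRH to 1 nM. The read-out was kinetic calcium-dye fluorescence, concentration-response from 15 doses in triplicate.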

[16] = Human pregnane X receptor (PXR) small molecule agonists, qHTS cell viability counter screen (AID 1346977); also: nearly all actives have a fitted effect of over 50% in size; also: potency is read from the fitted curve at half-maximal effect
Method in brief: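 Cytotoxicity counter screen run in the same wells as the PXR luciferase assay, using PXR-Luc HepG2 cells in charcoal-stripped serum medium. Viability: CellTiter-Fluor fluorescence after 24hr compound treatment.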

[17] = qHTS assay to identify small molecule agonists of the TGF-beta/Smad signaling pathway (AID 1346859; active = well fitted activation curve with a large enough effect in the signal ratio in the repeat runs, not every such curve was filed as active; the % refers to the signal ratio; also: series mostly up to about 77 µM)
Method in brief: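 Reporter line: HEK 293T with stably integrated SBE-controlled beta-lactamase. Compound exposure lasts 5 hr at 37 C and 5% CO2; substrate loading follows for 2 hr at room temperature, with emission read at 460 and 530 nm.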

[18] = target: Nuclear receptor subfamily 1 group I member 2 (Rattus norvegicus) (UniProt Q9R1A7); assay: Rat pregnane X receptor (rPXR) activation by small molecules, qHTS assay (AID 1346983); conditions: rPXR luciferase reporter cells, One-Glo luminescence, 24 h; max activation: stronger effect = higher value; also: nearly all actives have a fitted effect of over 20% in size
Nuclear receptor subfamily 1 group I member 2 (Rattus norvegicus), sequence (Q9R1A7 whole entry, looked up): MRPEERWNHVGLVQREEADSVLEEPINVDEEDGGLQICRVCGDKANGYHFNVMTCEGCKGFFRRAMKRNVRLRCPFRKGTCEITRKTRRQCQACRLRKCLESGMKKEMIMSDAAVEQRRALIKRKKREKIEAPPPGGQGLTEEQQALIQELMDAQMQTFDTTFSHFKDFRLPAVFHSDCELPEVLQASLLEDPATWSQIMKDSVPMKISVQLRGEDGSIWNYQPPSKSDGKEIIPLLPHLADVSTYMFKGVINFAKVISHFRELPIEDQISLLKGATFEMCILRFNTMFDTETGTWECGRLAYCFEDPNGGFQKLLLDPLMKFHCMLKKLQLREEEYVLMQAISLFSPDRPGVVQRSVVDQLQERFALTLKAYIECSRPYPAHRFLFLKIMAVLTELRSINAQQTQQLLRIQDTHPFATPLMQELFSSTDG
Method in brief: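 Cell-based rPXR luciferase reporter assay, 2,000 cells per well, rested 5hr at 37 C before compound addition in DMSO, then 24 hr at 37 C. One-Glo reagent was added and luminescence read after 30 min at room temperature.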

[19] = target: Nuclear receptor subfamily 1 group I member 2 (Homo sapiens) (UniProt O75469); assay: CYP3A4 induction through human pregnane X receptor (PXR) by small molecules, qHTS assay (AID 1346984); also: nearly all actives have a fitted effect of over 40% in size
Method in brief: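 qHTS, concentration-response format: HepG2 DPX-2 line, PXR/CYP3A4-luc. Exposure 24 h, 37C. Substrate Luciferin-IPA 3uM final, 3 h. Detection One-Glo, 30 min RT.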

[20] = target: Nuclear receptor subfamily 1 group I member 2 (Homo sapiens) (UniProt O75469); assay: Human pregnane X receptor (PXR) activation by small molecules, qHTS assay (AID 1346985); also: nearly all actives have a fitted effect of over 40% in size
Method in brief: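 DPX-2 cells (HepG2 co-transfected with a PXR response element and a CYP3A4-promoter luciferase construct) were seeded at 2,000 per well, rested 5 hr at 37C, then exposed to DMSO-dissolved compounds for 24 hr. Activation was read as luciferase luminescence.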

Compound	outcome [1]	Potency [2]	Potency [3]	Potency [4]	Potency [5]	Potency [6]	Potency [7]	Potency [8]	Potency [9]	Potency [10]	Potency [11]	Potency [12]	Potency [13]	Potency [14]	outcome [15]	Potency [16]	outcome [17]	max activation [18]	outcome [19]	outcome [20]
Oc1ccc2ccccc2c1N=Nc1ccccc1	inactive	21.7 µM (active) and 19.3 µM (active)	inactive	24.3 µM (active)	inactive	inactive	inactive	inactive	inactive	inactive	48.5 µM (active) and 27.3 µM (active)	inactive	48.5 µM (active) and 27.3 µM (active)	43.2 µM (active) and 21.7 µM (active)						
CCCCC(CC)C(=O)OCCOCCOCCOC(=O)C(CC)CCCC (stereo not drawn)	inactive	inactive	inactive	inactive	inactive	inactive	inactive	inactive	inactive	inactive	inactive	inactive	inactive	inactive	inactive	inactive				
C=CC(=O)OCCCCCCCC(C)C	inactive	inactive	inactive	inactive	inactive	inactive	inactive	inactive	inactive	inactive	inactive	inactive	inactive	inactive		inactive				
O=S(=O)(Oc1ccc(Cl)cc1Cl)c1ccccc1	inactive	inactive	inactive	8.78 µM (active) and 12.2 µM (active)	inactive	inactive	inactive	inactive		inactive	inactive	inactive	inactive	49.4 µM (active) and 54.5 µM (active)		inactive	inactive			
CC1=C(CC(=O)O)c2cc(F)ccc2/C1=C\c1ccc(S(C)=O)cc1 (stereo not drawn)	inactive	inactive	inactive	inactive	inactive	inactive	inactive	inactive		inactive	inactive	inactive	inactive	21.7 µM (active) and inactive		inactive		-1.51% (inactive)	inactive	inactive
Oc1ccc2ccccc2c1	inactive	inactive	inactive	48.6 µM (active)	inactive	inactive	inactive	inactive		inactive	inactive	inactive	inactive							
CC[Si](OC(C)=O)(OC(C)=O)OC(C)=O	inactive	inactive	inactive	inactive	inactive	inactive	inactive	inactive	inactive	inactive	inactive	inactive	inactive	48.5 µM (active) and 48.6 µM (active)	inactive					
CC(C)(C)C(=O)C1C(=O)c2ccccc2C1=O	inactive	60.5 µM (active) and 61.1 µM (active)	inactive	inactive	inactive	inactive	inactive	inactive		inactive	27 µM (active) and 43.3 µM (active)	inactive	60.5 µM (active)			50.1 µM (active)	inactive			
